Drawing on PubChem BioAssay (NCI), this text covers growth for 14 compounds.

Compounds without any hit were thinned out: in the full panel of roughly 83,000, 20% have a hit.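 Results are percent growth after 48 hours of single-concentration exposure. 100 means growth as in untreated cells, lower positive values show inhibition; negative values down to -100 show cell death.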 A number with no mark means an inactive call. Activity calls are given as the source filed them. The calls were made as follows: active = growth percent below 10; inactive = the rest.

The experiment deals with HL-60(TB) leukemia. In words: NCI-60 one-dose screen, 48 h (100 = growth as untreated, 0 = no growth, -100 = all killed). The conditions noted are these: 10 µM unless noted.
On to `COc1cc(C)cc(-c2c(-c3cc(N4CC(O)C4)nc(-c4cccnc4)n3)cnn2C)c1`, for which the growth was 105%.

On to `COc1cc(/C=N\Nc2ccccc2)ccc1OC(=O)c1ccccc1`, for which the growth is -10.8% (active).

Regarding `O=C(NN1C(=O)c2cc(C(=O)O)c(C(=O)O)cc2C1=O)c1ccncc1`, the growth is 109%.

As to `CCC(C)[C@H](NC(=O)NC(=O)NC(=O)CI)C(=O)OC` (some centres undefined), the growth is 71.8%.

Turning to `CC[C@H](Nc1nc(N)nc(C)c1C#N)c1nc2cccc(NCc3ccc(C(=O)NO)cc3)c2c(=O)n1-c1ccccc1`, the growth was 2.45% (active).

For the compound `Cc1ccc(/C=C(/C#N)n2nnc3ncccc32)cc1`, the growth was 0.0853% (active).

`O=[N+]([O-])c1cc([N+](=O)[O-])c(C(F)(F)F)cc1NN=C(c1ccc(O)cc1)c1ccc(O)cc1`: the growth was 103%.

Take `Cc1ccc2[nH]c(=S)[nH]c(=O)c2c1`: the growth was 105%.

As to `CCCN1CCN(c2ccc3nc(-c4ccc5nc(-c6cc(OC)ccc6OC)[nH]c5c4)[nH]c3c2)CC1`, the growth is 106%.

In the case of `CN1CCN(Cc2ccc(NC(=O)c3cncc(C#Cc4c(N)ncc5ccc(C#N)cc45)c3)cc2C(F)(F)F)CC1`, the growth is 9.71% (active).

Turning to `COc1cc2c(c(OC)c1OC)-c1cc(I)c(O)cc1[C@@H](NC(C)=O)CC2`, the growth was 12.7%.

With `O=C(O)CCCCCNC(=O)OCc1ccccc1`, the growth was 103%.

With `CCOC(=O)c1sc(N)nc1-c1ccccc1`, the growth was 98.3%.

On to `COc1cc(C2C(C#N)=C(N)OC3=C2C(=O)c2ccccc2C3=O)cc(OC)c1OC` (centres undefined), for which the growth is 15.2%.
